As a reminder, the AC50 is the concentration at which the activity in the assay is half-maximal.

Data on three compounds can be found in PubChem BioAssay (EPA / NIEHS).

Some compounds were tested as several samples or in several runs, with calls that do not always agree. Active and inactive are the calls of the source. How the source made its calls: active means hit-call score of the fitted dose curve at least 0.9, where 1 is the maximum; inactive means score below 0.9.

Settings in all cases: mRNA level, 48 h; actives raise or lower the signal
Read-out in assay [1]: adenosine kinase (ADK) gene, ADK (gene 132)
The assay can be described thus: LTEA_HepaRG_ADK: Life Technologies and Expression Analysis (LTEA) Assay for adenosine kinase (ADK) gene using HepaRG (AID 2283471). Summed up:
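Read-out is ADK transcript level measured by qRT-PCR and normalised to three housekeeping genes. Cells are human HepaRG, dosed for 48 h at up to 100 uM in 0.5% DMSO. Gain or loss of signal is fitted against DMSO controls.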

Read-out in assay [2]: Alpha-fetoprotein (AFP) gene, AFP (gene 174)
The assay can be described thus: LTEA_HepaRG_AFP: Life Technologies and Expression Analysis (LTEA) Assay for Alpha-fetoprotein (AFP) gene using HepaRG (AID 2283472). An outline of the steps: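 AFP transcript measured by TaqMan qRT-PCR with three housekeeping genes for normalization, after 48 h chemical treatment of HepaRG cells (top 100 uM, half-log steps, 0.5% DMSO). Gain or loss fitted against vehicle.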

Read-out in assay [3]: BCL2L11 (gene 10018)
The assay can be described thus: LTEA_HepaRG_BCL2L11: Life Technologies and Expression Analysis (LTEA) Assay for Bcl-2 (BCL2L11) gene using HepaRG (AID 2283473). An outline of the steps: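 Differentiated human HepaRG cells were exposed 48 h in serum-free induction medium to eight half-log concentrations up to 100 uM in 0.5% DMSO, in duplicate. BCL2L11 mRNA was quantified by TaqMan qRT-PCR, normalized to ACTB, GAPDH and POLR2A; induction or repression fitted versus DMSO.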

Read-out in assay [4]: Apolipoprotein A-V (APOA5) gene, APOA5 (gene 116519)
In words: LTEA_HepaRG_APOA5: Life Technologies and Expression Analysis (LTEA) Assay for Apolipoprotein A-V (APOA5) gene using HepaRG (AID 2283474). Summed up: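 Differentiated HepaRG cells in serum-free induction medium, exposed 48 h in duplicate to eight half-log concentrations topping at 100 uM (0.5% DMSO). APOA5 mRNA by Fluidigm TaqMan qRT-PCR, normalized to ACTB, GAPDH and POLR2A; bidirectional fit versus DMSO.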

Read-out in assay [5]: Apoptosis regulator Bcl-2 (Homo sapiens) (UniProt P10415)
The assay can be described thus: LTEA_HepaRG_BCL2: Life Technologies and Expression Analysis (LTEA) Assay for Bcl-2 gene using HepaRG (AID 2283475). Summed up: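 qRT-PCR of BCL2 transcript, normalized to three housekeeping genes (ACTB, GAPDH, POLR2A), after 48 h chemical exposure of HepaRG cells; concentrations top 100 uM with half-log dilutions, 0.5% DMSO vehicle, duplicates; changes up or down fitted relative to vehicle.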

Read-out in assay [6]: Bcl-2 (BID) gene, BID (gene 637)
In words: LTEA_HepaRG_BID: Life Technologies and Expression Analysis (LTEA) Assay for Bcl-2 (BID) gene using HepaRG (AID 2283476). Summed up:
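Duplicate 48 h treatments of HepaRG cells in serum-free induction medium spanned 100 uM downward in half-log steps, 0.5% DMSO. Transcript change quantified by qRT-PCR against three housekeeping genes, fitted up or down versus DMSO.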

Read-out in assay [7]: Caspase-3 (Homo sapiens) (UniProt P42574)
The assay can be described thus: LTEA_HepaRG_CASP3: Life Technologies and Expression Analysis (LTEA) Assay for cysteine-aspartic acid protease (CASP3) using HepaRG (AID 2283477). An outline of the steps:
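Differentiated HepaRG cells, plated 48 h, were treated in duplicate in serum-free induction medium for 48 h with eight half-log concentrations up to 100 uM in 0.5% DMSO. CASP3 mRNA measured by qRT-PCR, normalized to ACTB, GAPDH, POLR2A.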

Read-out in assay [8]: Cytochrome P450 (CYP24A1), CYP24A1 (gene 1591)
The assay can be described thus: LTEA_HepaRG_CYP24A1: Life Technologies and Expression Analysis (LTEA) Assay for Cytochrome P450 (CYP24A1) using HepaRG (AID 2283478). An outline of the steps:
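HepaRG cells plated 48 h, then exposed in duplicate in serum-free induction medium for 48 h to 8-point half-log series from 100 uM in 0.5% DMSO. CYP24A1 mRNA by Fluidigm qRT-PCR, normalized to ACTB, GAPDH, POLR2A; bidirectional fit versus DMSO.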

Read-out in assay [9]: Cytochrome P450 (CYP1A2), CYP1A2 (gene 1544)
In words: LTEA_HepaRG_CYP1A2: Life Technologies and Expression Analysis (LTEA) Assay for Cytochrome P450 (CYP1A2) using HepaRG (AID 2283479). An outline of the steps: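 Differentiated human HepaRG cells in serum-free induction medium exposed 48 hours in duplicate to 8 half-log concentrations from 100 uM, 0.5% DMSO. CYP1A2 mRNA quantified by qRT-PCR, normalized to ACTB, GAPDH and POLR2A; bidirectional fitting versus DMSO.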

Read-out in assay [10]: cysteine-aspartic acid protease (CASP8), CASP8 (gene 841)
In words: LTEA_HepaRG_CASP8: Life Technologies and Expression Analysis (LTEA) Assay for cysteine-aspartic acid protease (CASP8) using HepaRG (AID 2283480). Summed up:
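qRT-PCR readout of CASP8 mRNA, normalized to three housekeeping genes, after 48 h chemical exposure of HepaRG cells; 8-point half-log series, top 100 uM, 0.5% DMSO vehicle. Bidirectional curve fitting against DMSO baseline.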

Read-out in assay [11]: Cytochrome P450 (CYP2B6), CYP2B6 (gene 1555)
The assay can be described thus: LTEA_HepaRG_CYP2B6: Life Technologies and Expression Analysis (LTEA) Assay for Cytochrome P450 (CYP2B6) using HepaRG (AID 2283481). An outline of the steps:
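Differentiated human HepaRG cells in serum-free induction medium, dosed in duplicate for 48 h over 8 half-log concentrations topping at 100 uM (0.5% DMSO). CYP2B6 mRNA measured by TaqMan qRT-PCR, normalized to ACTB, GAPDH, POLR2A; bidirectional fit versus DMSO.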

Read-out in assay [12]: Cytochrome P450 2C19 (Homo sapiens) (UniProt P33261)
The assay can be described thus: LTEA_HepaRG_CYP2C19: Life Technologies and Expression Analysis (LTEA) Assay for CYP2C19 using HepaRG (AID 2283482). An outline of the steps:
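Differentiated HepaRG cells in serum-free induction medium exposed 48 h in duplicate, 8 concentrations from 100 uM by half-log steps in 0.5% DMSO. CYP2C19 mRNA measured by TaqMan qRT-PCR, normalized to ACTB, GAPDH, POLR2A. Bidirectional fit versus DMSO.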

Read-out in assay [13]: CYP2C8 (gene 1558)
The assay can be described thus: LTEA_HepaRG_CYP2C8: Life Technologies and Expression Analysis (LTEA) Assay for CYP2C8 using HepaRG (AID 2283483). An outline of the steps:
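HepaRG (human liver line), 48 h chemical exposure, 8-pt half-log series from 100 uM, 0.5% DMSO vehicle. Readout: CYP2C8 transcript by qRT-PCR, housekeeping-normalized. Bidirectional fit vs DMSO baseline.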

Read-out in assay [14]: CYP2C9 (gene 1559)
The assay can be described thus: LTEA_HepaRG_CYP2C9: Life Technologies and Expression Analysis (LTEA) Assay for CYP2C9 using HepaRG (AID 2283484). An outline of the steps: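 HepaRG, 48 h dosing, 8-pt half-log series, top 100 uM, 0.5% DMSO vehicle. Read-out: CYP2C9 transcript by TaqMan qRT-PCR, housekeeping-normalized (ACTB/GAPDH/POLR2A). Gain or loss fitted vs DMSO baseline.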

Read-out in assay [15]: CYP2E1 (gene 1571)
The assay can be described thus: LTEA_HepaRG_CYP2E1: Life Technologies and Expression Analysis (LTEA) Assay for CYP2E1 using HepaRG (AID 2283485). An outline of the steps:
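CYP2E1 transcript measured by Fluidigm qRT-PCR against three housekeeping genes in human HepaRG cells treated 48 h (top 100 uM, half-log steps, 0.5% DMSO vehicle). Gain or loss fitted relative to DMSO baseline.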

Read-out in assay [16]: CYP4A11 (gene 1579)
The assay can be described thus: LTEA_HepaRG_CYP4A11: Life Technologies and Expression Analysis (LTEA) Assay for CYP4A11 using HepaRG (AID 2283486). Summed up: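 Differentiated HepaRG cells, 48 h after plating, exposed in duplicate for 48 h to 8 half-log concentrations up to 100 uM in 0.5% DMSO in serum-free induction medium. CYP4A11 mRNA measured by TaqMan qRT-PCR, normalized to ACTB, GAPDH and POLR2A.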

Read-out in assay [17]: Cytochrome P450 3A4 (Homo sapiens) (UniProt P08684)
The assay can be described thus: LTEA_HepaRG_CYP3A4: Life Technologies and Expression Analysis (LTEA) Assay for CYP3A4 using HepaRG (AID 2283487). An outline of the steps: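 HepaRG, 48 h exposure, 8-pt CRC from 100 uM (half-log), 0.5% DMSO, duplicates; serum-free induction medium. Readout: CYP3A4 mRNA, qRT-PCR, ACTB/GAPDH/POLR2A normalization. Bidirectional fit vs DMSO.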

Read-out in assay [18]: DNA damage-inducible transcript 3 (DDIT3), DDIT3 (gene 1649)
In words: LTEA_HepaRG_DDIT3: Life Technologies and Expression Analysis (LTEA) Assay for DNA damage-inducible transcript 3 (DDIT3) using HepaRG (AID 2283488). An outline of the steps:
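DDIT3 transcript was quantified by qRT-PCR with ACTB/GAPDH/POLR2A normalization after 48 h chemical treatment of differentiated HepaRG cells in 0.5% DMSO. Dosing was eight-point, half-log, top 100 uM, duplicate wells. Curves fitted bidirectionally versus DMSO.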

Read-out in assay [19]: Pro-epidermal growth factor (Homo sapiens) (UniProt P01133)
In words: LTEA_HepaRG_EGF: Life Technologies and Expression Analysis (LTEA) Assay for Epidermal growth factor (EGF) using HepaRG (AID 2283489). Summed up: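 HepaRG cells (~100,000/well, 48 h pre-culture) exposed in duplicate for 48 h in serum-free induction medium to 8 half-log concentrations up to 100 uM in 0.5% DMSO. EGF mRNA by qRT-PCR, normalized to ACTB/GAPDH/POLR2A; bidirectional fit versus DMSO.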

Read-out in assay [20]: Early growth response protein 1 (EGR1) transcription factor, EGR1 (gene 1958)
In words: LTEA_HepaRG_EGR1: Life Technologies and Expression Analysis (LTEA) Assay for Early growth response protein 1 (EGR1) transcription factor using HepaRG (AID 2283490). Summed up:
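HepaRG, 48 h exposure, 8-pt half-log series from 100 uM, 0.5% DMSO vehicle; EGR1 transcript by TaqMan qRT-PCR (Fluidigm array), housekeeping-normalized; bidirectional fit relative to DMSO baseline.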

Sequence of Cytochrome P450 2C19 (Homo sapiens) (P33261 whole entry, looked up): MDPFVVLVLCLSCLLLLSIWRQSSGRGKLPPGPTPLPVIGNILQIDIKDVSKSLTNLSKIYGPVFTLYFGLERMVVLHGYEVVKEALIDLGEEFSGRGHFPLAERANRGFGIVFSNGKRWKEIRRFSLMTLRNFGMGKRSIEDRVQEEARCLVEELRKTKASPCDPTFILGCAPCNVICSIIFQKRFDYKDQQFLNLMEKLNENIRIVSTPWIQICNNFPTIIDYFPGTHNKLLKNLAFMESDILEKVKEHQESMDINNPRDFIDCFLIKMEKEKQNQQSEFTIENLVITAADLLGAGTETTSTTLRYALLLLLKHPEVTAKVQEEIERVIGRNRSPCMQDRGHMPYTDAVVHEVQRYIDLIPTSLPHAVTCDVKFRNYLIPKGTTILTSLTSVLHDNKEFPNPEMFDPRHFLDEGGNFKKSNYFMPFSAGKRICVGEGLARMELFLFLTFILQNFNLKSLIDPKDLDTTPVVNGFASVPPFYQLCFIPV
Sequence of Caspase-3 (Homo sapiens) (P42574 whole entry, looked up): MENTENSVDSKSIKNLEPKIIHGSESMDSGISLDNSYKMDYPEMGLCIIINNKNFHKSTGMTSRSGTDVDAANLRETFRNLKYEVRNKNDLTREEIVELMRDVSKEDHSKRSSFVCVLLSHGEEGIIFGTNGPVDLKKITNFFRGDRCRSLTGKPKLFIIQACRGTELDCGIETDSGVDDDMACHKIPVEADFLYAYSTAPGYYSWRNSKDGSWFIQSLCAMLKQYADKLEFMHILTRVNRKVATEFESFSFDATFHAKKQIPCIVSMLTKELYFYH
Sequence of Apoptosis regulator Bcl-2 (Homo sapiens) (P10415 whole entry, looked up): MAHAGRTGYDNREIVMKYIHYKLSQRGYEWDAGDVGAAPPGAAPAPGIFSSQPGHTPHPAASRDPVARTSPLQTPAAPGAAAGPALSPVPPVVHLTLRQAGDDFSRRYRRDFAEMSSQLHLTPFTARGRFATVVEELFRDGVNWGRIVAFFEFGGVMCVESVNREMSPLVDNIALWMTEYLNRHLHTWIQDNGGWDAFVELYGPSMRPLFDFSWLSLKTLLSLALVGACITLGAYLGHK
Sequence of Cytochrome P450 3A4 (Homo sapiens) (P08684 whole entry, looked up): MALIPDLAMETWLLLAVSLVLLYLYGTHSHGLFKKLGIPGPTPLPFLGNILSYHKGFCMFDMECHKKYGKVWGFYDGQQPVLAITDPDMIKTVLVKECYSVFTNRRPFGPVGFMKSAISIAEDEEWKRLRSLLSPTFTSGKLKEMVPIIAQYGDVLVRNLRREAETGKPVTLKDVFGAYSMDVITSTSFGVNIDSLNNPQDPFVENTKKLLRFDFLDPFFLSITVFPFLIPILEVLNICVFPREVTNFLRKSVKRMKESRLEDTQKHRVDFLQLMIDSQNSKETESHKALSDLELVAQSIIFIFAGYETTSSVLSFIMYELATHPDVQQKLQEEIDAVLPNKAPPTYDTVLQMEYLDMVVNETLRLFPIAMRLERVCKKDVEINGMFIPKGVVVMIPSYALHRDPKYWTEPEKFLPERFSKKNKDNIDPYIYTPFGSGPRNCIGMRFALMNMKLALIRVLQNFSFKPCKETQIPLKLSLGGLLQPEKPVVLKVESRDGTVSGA

Regarding `CCOC(=O)CC(O)(CC(=O)OCC)C(=O)OCC`, the compound was classed as inactive in assay [1], in [2], in assay [3], in assay [4], in assay [5] and in [6]. Further, the outcome in assay [7], in assay [8], in assay [9], in assay [10], in assay [11] and in assay [12] was inactive. Moreover, the call in assay [13], in assay [14], in assay [15], in assay [16], in assay [17] and in [18] was inactive. Further, the outcome in assay [19] and in [20] was inactive.
On to `CCCCCCC(=O)O`, for which the compound was called inactive in assay [1], in assay [2], in assay [3], in [4], in assay [5] and in [6]. The result in assay [7], in [8], in assay [10], in assay [11], in [12] and in assay [13] was inactive. For the same compound, the outcome in [14], in [15], in assay [16], in assay [17], in assay [18] and in [19] was inactive. In assay [20], the compound was called inactive. Besides, the AC50 in assay [9] is 50 µM (active).
As for `O=[N+]([O-])c1ccc(O)cc1`, the compound was called inactive in [1], in assay [2], in assay [3], in assay [4], in assay [5] and in [6]. Further, the outcome in [7], in assay [8], in assay [9], in [10], in assay [11] and in assay [12] was inactive. Besides, the call in assay [13], in [14], in assay [15], in assay [16], in assay [17] and in assay [18] was inactive. Moreover, the compound was classed as inactive in [19] and in assay [20]. In addition, in assay [11], the concentration at half-maximal activity (AC50) is 19.9 µM (active).
